Assay results taken from PubChem BioAssay (NCATS).
Where “and” joins values, the source holds several entries; their conditions need not be identical. Equal values may be shown once.

molecular target: Cytochrome P450 3A4 (Homo sapiens) (UniProt P08684); test: qHTS Assay for Activators of Cytochrome P450 3A4 (AID 885); conditions: recombinant CYP3A4, Luciferin-PPXE luminescence, 60 min; series mostly up to 57.1 µM; activity change, positive = activation: at the top concentration; also: nearly all actives have a fitted effect of over 65% in size
Sequence (P08684 whole entry, looked up): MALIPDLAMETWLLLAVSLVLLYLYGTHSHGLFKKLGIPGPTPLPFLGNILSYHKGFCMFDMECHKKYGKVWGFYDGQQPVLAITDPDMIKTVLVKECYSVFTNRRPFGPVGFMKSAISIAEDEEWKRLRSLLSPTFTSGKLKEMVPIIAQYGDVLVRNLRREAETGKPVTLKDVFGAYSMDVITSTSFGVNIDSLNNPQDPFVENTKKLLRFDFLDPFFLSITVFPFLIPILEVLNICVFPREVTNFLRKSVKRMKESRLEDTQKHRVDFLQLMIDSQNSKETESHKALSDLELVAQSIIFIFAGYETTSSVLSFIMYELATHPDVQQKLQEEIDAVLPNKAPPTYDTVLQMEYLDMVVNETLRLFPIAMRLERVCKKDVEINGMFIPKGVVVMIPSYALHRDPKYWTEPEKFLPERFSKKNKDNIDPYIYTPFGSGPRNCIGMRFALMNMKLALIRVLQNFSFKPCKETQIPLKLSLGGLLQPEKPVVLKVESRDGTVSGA
How it was run: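 Luminescent readout of luciferin formed from 25 uM Luciferin-PPXE (KM level) by 20 nM CYP3A4 in 200 mM KPO4, with 60 min NADPH-driven reaction at room temperature after 10 min compound exposure. Ketoconazole (57 uM) defined 100% inhibition.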

Activity change, positive = activation, inactive:
CCC1=C2CC[C@H]3C(=O)NC(=O)[C@H]3[C@H]2[C@@]2(C)C(=NCCc3c[nH]c4ccccc34)OC(=O)N2C1=O -80%, C/C(CCN1CCCCc2nc(C)c(C)cc21)=N\O[C@@H](C)c1cn([C@H](CO)Cc2ccccc2)nn1 -72.3% [at 11.4 µM] and -80.4% [at 11.4 µM], CC(C)c1ccccc1S(=O)(=O)c1cc(N)c2ncccc2c1[N+](=O)[O-] -84.9%, C/C(CCC(=O)OC[C@@H]1O[C@H](C#Cc2ccccc2)C=C[C@@H]1Oc1ccc(C)cc1)=N/O[C@@H](C)CN1CCCCc2nc(C)c(C)cc21 -94.6% [at 11.4 µM]
